Screens deposited in PubChem by Broad Institute.
aSyn UTR act = Activators working through SNCA 5'UTR binding (MLPCN); 7.1% of 300,000 active; activity score, % (tested at 7.5 µM), hits read low; alpha-synuclein 5'UTR reporter, activators screen; in the data active = activity score below about -60%
* = called active by the depositor. Not all results are given here.

SMILES | aSyn UTR act
CN(C)C(=O)Oc1ccc2c(c1)O/C(=C\c1ccc(Cl)cc1)C2=O | -87*
C=C(C=O)CC1CC(O)[C@]2(C)OC3CC4OC5C[C@]6(C)O[C@]7(C)CCC8OC9C[C@]%10(C)OC%11C(C)=CC(=O)OC%11CC%10OC9C[C@@H](C)C8OC7CC6O[C@]5(C)CC5OC5C4OC3CC2O1 (some centres undefined) | 114
O=[N+]([O-])c1ccccc1CNCCc1ccc(F)cc1 | -111*
O=c1c2ccccc2nc(Cc2ccccc2)n1-c1ccccc1 | -84*
COc1ccc(-c2cc(=Nc3cccc(C(=O)O)c3)c3cc(C)ccc3o2)cc1 | -81*
Cc1ccccc1NC(=O)CCl | -71*
CCCCCCn1c(=O)c(C(=O)Nc2ncccc2O)c(O)c2ccccc21 | 92
Cc1cc(N2CCOCC2)nc2ccc(NC(=O)CCC(=O)N3CCC4(CC3)OCCO4)cc12 | -88*
COc1ccc2c(c1)/C(=C/c1cnc[nH]1)C(=O)N2 | -62*
Cn1ccc(NC(=O)CCl)n1 | -70*
O=Cc1cn(Cc2ccc(F)cc2)c2ccccc12 | 71
COc1cc(/C=C/C(=O)c2c(O)n(CCc3ccccc3)c(=O)[nH]c2=O)ccc1O | -69*
CC(=O)O[C@@H]1/C=C/[C@](C)(O)C[C@@H](C)C/C=C/[C@H]2[C@@H]3O[C@]3(C)[C@@H](C)[C@H]3[C@H](Cc4ccccc4)NC(=O)[C@@]312 | 114
CCCCCCn1c(=O)c(C(=O)Nc2c(C)n(C)n(-c3ccccc3)c2=O)c(O)c2ccccc21 | -76*
CN1CCC(N(C)c2nc(-c3ccc([N+](=O)[O-])cc3)nc3ccccc23)CC1 | 75
CN(C)c1ccc(/C=C2/C(=N\O)C3CCN2CC3)cc1 | -133*
CCCCn1c(O)c(/C(C)=N/NC(=O)Nc2ccccc2)c(=O)[nH]c1=O | -99*
Cc1cccc(Cn2cc(C=O)c3ccccc32)c1 | 68
O=C1NC(=O)N(Cc2ccccc2)C(=O)/C1=C/C=C/c1ccco1 | -296*
Cc1ccc(N2C(=O)NC(=O)/C(=C/C=C/c3ccco3)C2=O)cc1 | -76*
CC(=O)Nc1ccccc1C(=O)OCc1ccc(F)cc1 | -84*
Cc1ccc2cc3cc(C(=O)N4CCC5(CC4)OCCO5)oc3nc2c1 | -69*
Cc1ccc(-c2cc(-c3ccccc3)cc(-c3ccccc3)[n+]2-c2ccccc2)cc1 | 85
CC(=O)c1ccc(-c2ccccc2)cc1 | -81*
CCC(=NC(C)c1ccccc1)c1c(O)[nH]c(=O)[nH]c1=O (centres undefined) | 57
SMILES | aSyn UTR act
Cc1cc(C(=O)CS(=O)(=O)c2ccccc2)cc(C)c1OC(=O)N(C)C | -71*
CCC(=Nc1cc(OC)ccc1OC)c1c(O)[nH]c(=O)[nH]c1=O | 71
CCCCCCCCCCCCCCCC[N+](C)(C)C | 98
CC12CC[C@H]3[C@@H](CCC4(O)C[C@H](O)CCC34/C=N/NC(=O)c3ccccc3O)C1(O)CCC2C1=CC(=O)OC1 (some centres undefined) | 77
N=C1c2ccccc2CN1CC(=O)c1ccccc1 | -186*
CCC(=O)c1ccc(OC(=O)N(C)c2ccccc2)cc1 | -118*
O=c1c2ccccc2nc(/C=C/c2ccc(O)cc2)n1-c1ccc(O)cc1 | -80*
O=C1NC(=O)N(Cc2ccc(F)cc2)C(=O)/C1=C\C=C\c1ccco1 | -270*
O=C(C1CC(c2ccccc2O)=NO1)N1CCC2(CC1)OCCO2 (centres undefined) | -68*
C=C1C(=O)O[C@@H]2C[C@@H](C)[C@H]3C=CC(=O)[C@]3(O)C[C@@H]12 | -117*
O=C(Nc1ccc(Cl)cc1)OC1CN2CCC1CC2 (centres undefined) | -114*
CN(C)c1ccc(C(=O)N/N=C/C23CC[C@@H](O)CC2(O)CC[C@@H]2[C@@H]3CCC3(C)C(C4=CC(=O)OC4)CCC23O)cc1 (some centres undefined) | 95
Cn1ncnc2c(=O)n(C)c(=O)nc1-2 | 98
O=C(/C=C/c1ccccc1)c1c(O)n(CCc2ccccc2)c(=O)[nH]c1=O | -83*
CC1=CC(=C2C(=O)NC(=S)NC2=O)C=C(C(F)(F)F)N1Cc1ccccc1 | 113
COc1cc2c(cc1OC)-c1c(OC)c(OC)c(OC)c3ccnc(c13)C2=O | 104
O=c1[nH]c(=S)[nH]c(O)c1N=Nc1ccc2c(c1)OCO2 | -74*
CC[n+]1c(/C=C/C=C/c2ccc(N(C)C)cc2)sc2ccccc21 | 60
Cc1c2ccncc2c(C)c2c1[nH]c1ccccc12 | 114
Cc1ccc(-c2cc(-c3ccc(C)cc3)[n+](-c3ccc(C(=O)[O-])cc3)c(-c3ccc(C)cc3)c2)cc1 | 83
C/C(=N\N1CCCCC1)c1c(O)[nH]c(=O)[nH]c1=O | 58
C/C=C(\C)C(=O)N[C@@H](c1ccccc1)[C@@H](O)C(=O)O[C@H]1C[C@@]2(O)[C@@H](OC(=O)c3ccccc3)C3[C@](C)(C(=O)[C@H](O)C(=C1C)C2(C)C)[C@@H](O)C[C@H]1OC[C@@]31OC(C)=O (some centres undefined) | 98
Cn1cnc([N+](=O)[O-])c1Sc1ccc([N+](=O)[O-])cc1 | -66*
Cc1ccc(-c2nc(N3CCOCC3)s[n+]2-c2ccccc2)cc1 | -233*
CCc1ccc(NC(=O)CCNC(=O)N2C[C@H]3C[C@@H](C2)c2cccc(=O)n2C3)cc1 | -70*
SMILES | aSyn UTR act
Cc1cc(N(CCCl)CCCl)ccc1/C=N/N=C(\N)c1cnccn1 | -74*
Cc1ccc(-c2nn(Cc3ccccc3)cc2C=O)cc1 | -138*
CCN(CC)c1ccc(C=C2C(=O)N(C)C(=S)N(C)C2=O)o1 | -86*
CC/C=C/CC(=O)N[C@@H](c1ccccc1)[C@@H](O)C(=O)O[C@H]1C[C@@]2(O)[C@@H](OC(=O)c3ccccc3)C3[C@](C)(C(=O)[C@H](OC(C)=O)C(=C1C)C2(C)C)[C@@H](O)C[C@H]1OC[C@@]31OC(C)=O (some centres undefined) | 77
Cn1c(NN=O)nc2ccccc21 | 69
Cc1ccc(/C=C2\C(=O)NC(=S)N(c3ccc(F)cc3)C2=O)s1 | -116*
Cc1ccc(N2C(=O)NC(=O)C3(Cc4ccccc4N4CCN(c5ccccc5)CC43)C2=O)cc1 (centres undefined) | -71*
N#Cc1ccccc1NC(=O)CN1CC=C(c2ccccc2)CC1 | -63*
Cc1cc(NC(=O)CCl)nn1C | -94*
CC(Cc1ccccc1)NC(=O)NC(C)Cc1ccccc1 (centres undefined) | -134*
Nc1c2c(nc3sc4c(c13)CCCCC4)CCCC2 | -139*
